PubChem BioAssay (NCATS)
Inconclusive results are not listed. A call without a number means that no potency is given here. Calls of active or inactive are those of the source. Calls come from the whole dose curve; as a rule, active = well fitted curve in the direction sought with a large enough effect; inconclusive = small, poorly fitted or top-dose-only effect, or another doubt; inactive = no such curve, though single readings can be large; an effect the other way counts as inactive or inconclusive.

What was measured:
[1] = target: Aldehyde dehydrogenase, mitochondrial (Homo sapiens) (UniProt P05091); experiment: qHTS for Inhibitors of the Aldehyde Dehydrogenase Family (ALDH2) Primary screen (AID 2061308); note: nearly all actives have a fitted effect of over 55% in size; note: potency is the fitted concentration of half-maximal effect
[2] = target: Retinaldehyde dehydrogenase 3 (Homo sapiens) (UniProt P47895); experiment: qHTS for Inhibitors of the Aldehyde Dehydrogenase Family (ALDH1A3) Primary screen (AID 2061315)

| SMILES | Potency [1] | Potency [2] |
| --- | --- | --- |
| O=C1CCCC2=C1C(c1[nH]ncc1Br)N=C(Nc1nc3ccccc3o1)N2 (centres undefined) | inactive | inactive |
| Cc1ccc(OCCn2c(CCNC(=O)c3ccco3)nc3ccccc32)cc1 | inactive | inactive |
| CC(=O)c1ccc(N2CCN(S(=O)(=O)c3ccc4c(c3)OCC(=O)N4)CC2)cc1 | inactive | inactive |
| Cc1cccc(-n2cnc3cc(C(=O)NC4CCCCC4)ccc32)c1 | inactive | inactive |
| COc1cccc(C2c3c(ncn(-c4ccc(NC(C)=O)cc4)c3=N)Oc3ccc4ccccc4c32)c1 (centres undefined) | inactive | inactive |
| O=C(Nc1ccc(-c2nc3ccccc3[nH]2)cc1)c1ccc(C(F)(F)F)cc1 | inactive | inactive |
| CCCCCCNC(=O)Nc1nnc(-c2ccncc2)s1 | inactive | inactive |
| Cc1ccc(S(=O)(=O)Nc2ccccc2C(=O)Nc2nc(-c3ccccc3)co2)cc1 | inactive | inactive |
| Cc1nnc(-c2cnn(C)c2N)n1CCCc1ccccn1 | inactive | inactive |
| COc1ccc(NC(=O)C(OC(=O)CNC(=O)c2ccccc2)c2ccccc2)c(C)c1 (centres undefined) | inactive | inactive |
| COc1ccc(CC(=O)Nc2ccc(S(=O)(=O)Nc3cc(C)on3)cc2)cc1OC | inactive | inactive |
| COc1ccc(-c2nnc3n2N=C(c2cc(OC)ccc2OC)CS3)cc1 | inactive | inactive |
| Cc1cccc(-n2cnc3cc(C(=O)N4CCC(c5ccccc5)CC4)ccc32)c1 | inactive | inactive |
| Cc1cc(Nc2ncc3cc(-c4c(Cl)cccc4Cl)c(=O)n(C)c3n2)ccc1F | inactive | inactive |
| O=S(=O)(NC1CCCC(NS(=O)(=O)c2c(F)cccc2F)C1)c1ccc2c(c1)OCCO2 (centres undefined) | inactive | inactive |
| CCOC(=O)c1c(-c2ccc(OC)cc2)csc1NC(=O)C1CCCO1 (centres undefined) | inactive | inactive |
| Cc1cc(N[S+](=O)([O-])c2ccc(NC(=O)Cc3ccccc3Cl)cc2)no1 | inactive | inactive |
| O=C(O)C1C2C(=O)N(c3ccccc3)C[C@@]23C=C[C@@H]1O3 (some centres undefined) | inactive | inactive |
| CC(=O)O[C@@H]1CC2C(C)(C)C(=O)C=C[C@]2(C)C2CC[C@@]3(C)[C@H](c4ccoc4)OC(=O)[C@H]4O[C@]43[C@@]21C (some centres undefined) | inactive | inactive |
| O=C1CCc2cc(S(=O)(=O)Nc3ccc(Cl)c(Cl)c3)ccc2N1 | inactive | inactive |
| CCOC(=O)C1CCN(C(=O)C(C)(C)NC(=O)Nc2ccc3c(c2)CCC3)CC1 | inactive | inactive |

| SMILES | Potency [1] | Potency [2] |
| --- | --- | --- |
| COc1ccc(NC(=O)c2cc(-c3ccc(C)c(C)c3)nc3ccccc23)cc1 | inactive | inactive |
| Cc1ccc(OCCn2c(CCNC(=O)c3ccc(C#N)cc3)nc3ccccc32)cc1 | inactive | inactive |
| Fc1cc(Nc2nc(-c3ccncc3)nc3ccccc23)ccc1-c1cccc(C(F)(F)F)c1 | inactive | inactive |
| CC(=O)NC(c1ccco1)c1cc(Br)c2cccnc2c1O (centres undefined) | inactive | inactive |
| Cc1c(P(=S)(c2ccccc2)c2ccccc2)c2ccccc2n1Cc1ccccc1 | inactive | inactive |
| Cc1cc(Nc2c(Nc3nnc(-c4ccncc4)s3)c(=O)c2=O)ccc1Cl | inactive | inactive |
| Cc1nc(NC2CCCCC2)c2nc(-c3ccccc3)n(CCN(C)C)c2n1 | inactive | inactive |
| COc1cc(-c2no[n+]([O-])c2C#N)cc(OC)c1OC | inactive | inactive |
| O=C(OC/C=C/CSc1nnc(-c2cccc3ccccc23)o1)c1ccc(F)cc1 | inactive | inactive |
| c1cncc(CNc2ncnc3ccc(-c4cccnc4)cc23)c1 | inactive | inactive |
| COc1ccccc1C1=Nn2c(nnc2-c2cccc(OC)c2OC)SC1 | inactive | inactive |
| O=C(CNC(=O)C1CCCCCC1)OC(C(=O)Nc1cc(C(F)(F)F)ccc1Cl)c1ccccc1 (centres undefined) | inactive | inactive |
| Cc1cccc(-n2cnc3cc(C(=O)N4CCCC(C(F)(F)F)C4)ccc32)c1 (centres undefined) | inactive | inactive |
| Cc1ccc(NS(=O)(=O)c2cc3c(cc2Cl)NC(=O)C3)cc1C | inactive | inactive |
| COc1cc(NS(=O)(=O)c2ccc(C)cc2)ccc1C(=O)Nc1nc(-c2ccccc2)cs1 | inactive | inactive |
| Clc1ccc(CSc2nc3ncc(Br)cc3[nH]2)cc1 | inactive | inactive |
| Cc1cc(C)nc(NC(=S)N2CCN(c3cc(Cl)c(Cl)c(Cl)c3)CC2)c1 | inactive | inactive |
| Cc1cc2c(s1)c1cnn(Cc3c(F)cccc3F)c(=O)c1n2C | inactive | inactive |
| Cc1nc(-c2ccc([S+](=O)([O-])N3CCN([S+](=O)([O-])c4c(F)cccc4F)CC3)s2)cs1 | inactive | inactive |
| O=S(=O)(c1ccc2c(c1)OCCO2)N1CCCN(S(=O)(=O)c2c(F)cccc2F)CC1 | inactive | inactive |
| CNc1nccc(-c2cccc3ccccc23)n1 | inactive | inactive |

| SMILES | Potency [1] | Potency [2] |
| --- | --- | --- |
| Cc1cc(C)nc(NC(=S)N2CCN(c3ncc(C(F)(F)F)cc3Cl)CC2)c1 | inactive | inactive |
| N#Cc1cccc(-c2ccc(NC(=O)c3cccs3)cn2)c1 | inactive | inactive |
| COc1cc(-c2nc(Nc3ccc(F)c(F)c3)c3ccccc3n2)cc(OC)n1 | inactive | inactive |
| COc1cc(O)c(C(CC(=O)N2CCC[C@H](C)C2)c2ccc3c(c2)OCO3)c(OC)c1 (some centres undefined) | inactive | inactive |
| Cc1cccc(NC(=O)c2cc(-c3ccc(C)c(C)c3)nc3ccccc23)c1 | inactive | inactive |
| CCN(CC)CCCn1c(-c2ccccc2)nc2c(N3CCOCC3)nc(C)nc21 | inactive | inactive |
| COc1cc(NS(=O)(=O)c2ccc(C)cc2)cc(C(=O)Nc2nc(-c3ccccc3)cs2)c1 | inactive | inactive |
| C=C1[C@@H](C)[C@H]2[C@H](Cc3c[nH]c4ccccc34)NC(=O)[C@]23C(=O)/C=C/C(=O)[C@H](O)/C(C)=C\[C@@H](C)C/C=C/[C@H]3[C@@H]1O | 11.2 µM (active) | inactive |
| O=S(=O)(Nc1ccc(-c2ccccc2)cc1)c1ccc(NCc2ccc(Br)cc2O)cc1 | inactive | inactive |
| Cc1noc(C)c1-c1ccc2ncnc(NCc3ccc(Br)cc3)c2c1 | inactive | inactive |
| COc1cc(O)c(C(CC(=O)N2CCCC2)c2ccc3c(c2)OCO3)c(OC)c1 (centres undefined) | inactive | inactive |
| Cc1ccccc1NC(=O)CN1C(=O)N/C(=C\c2cccn2-c2cccc(C(=O)O)c2)C1=O | inactive | inactive |
| COc1ccc(S(=O)(=O)N2CCN(C(=O)C3COc4ccccc4O3)CC2)cc1 (centres undefined) | inactive | inactive |
| C=CCNc1oc(-c2cccc(Cl)c2)nc1C#N | inactive | inactive |
| CCC(C)/C=C(C)/C=C/C1=CC2=C(Cl)C(=O)C(C)(OC(C)=O)C(=O)C2(O)C(OC)O1 (centres undefined) | inactive | inactive |
| Cc1cc(C)nc(NC(=S)N2CCN(c3ncccc3C#N)CC2)c1 | inactive | inactive |
| O=Cc1nc(Nc2cc(F)cc(F)c2)nc(NC2CCCC2)n1 | inactive | inactive |
| CC1=C(C(=O)Nc2ccccc2)C(c2ccccc2Br)N=C(Nc2nc3ccccc3o2)N1 (centres undefined) | inactive | inactive |
| O=C1N/C(=C\c2ccco2)C(=O)N1Cc1ccc(F)cc1 | inactive | inactive |
| Cc1ccnc(NC(=S)N2CC[C@@H](Nc3cccc(C(F)(F)F)c3)C2)c1 | inactive | inactive |
| Cc1cccc(S(=O)(=O)N2CCN(S(=O)(=O)c3ccc4c(c3)OCCO4)CC2)c1 | inactive | inactive |

| SMILES | Potency [1] | Potency [2] |
| --- | --- | --- |
| CCCCNc1nc(C)nc2c1nc(-c1ccccc1)n2CC1CCN(C)CC1 | inactive | inactive |
| O=C1CN(S(=O)(=O)c2c(F)cccc2F)CCN1S(=O)(=O)c1ccc2c(c1)OCCO2 | inactive | inactive |
| O=C(Cn1cc(CNC(=O)C2CCCCC2)nn1)Nc1cc(C(F)(F)F)ccc1Cl | inactive | inactive |
| NC(=O)c1cccc(C[C@H](C(=O)O)N2C(=O)c3ccc(C(=O)O)cc3C2=O)c1 | inactive | inactive |
| Cc1ccc(C)c(OC2=NS(=O)(=O)c3ccccc32)c1 | inactive | inactive |
| Cc1ccc(/C=C/C(=O)Nc2cccc([S+](=O)([O-])Nc3ccccc3F)c2)cc1 | inactive | inactive |
| CC(=O)Nc1ccc(S(=O)(=O)N2CCN(S(=O)(=O)c3c(F)cccc3F)CC2)cc1 | inactive | inactive |
| Cn1nnnc1Sc1ncnc2scc(-c3ccccc3S(C)(=O)=O)c12 | inactive | inactive |
| Fc1ccccc1-c1nnc2n1N=C(c1ccc(OC(F)F)c(OCC3CC3)c1)CS2 | inactive | inactive |
| COc1cc(/C=C/CO)cc(OC)c1O[C@@H]1O[C@H](CO[C@@H]2O[C@H](CO)[C@@H](O)[C@H](O)[C@H]2O)[C@@H](O)[C@H](O)[C@H]1O | inactive | inactive |
| C[C@@H]1O[C@@H](O[C@H]2[C@H](O[C@H]3CC[C@@]4(C)C(CC[C@]5(C)C4C=C[C@]46OC[C@@]7(CCC(C)(C)C[C@H]74)[C@@H](O)C[C@]65C)[C@]3(C)CO)O[C@H](CO)[C@@H](O)[C@@H]2O[C@@H]2O[C@H](CO)[C@@H](O[C@@H]3O[C@@H](C)[C@H](O)[C@@H](O)[C@H]3O)[C@H](O)[C@H]2O)[C@H](O)[C@H](O)[C@H]1O (some centres undefined) | inactive | inactive |
| COc1cc(Cl)ccc1C(=O)Nc1nc(-c2ccccc2)cs1 | inactive | inactive |
| CCOc1ccc(C(C)CNC(=O)c2cc3sccc3n2Cc2ccccc2)cc1OCC (centres undefined) | inactive | inactive |
| Cc1cccc([S+](=O)([O-])NC2CCN(C#N)CC2)c1 | inactive | inactive |
| O=C(CCc1ccccc1Br)NCCc1nc2ccccc2[nH]1 | inactive | inactive |
| Cc1ccc(NS(=O)(=O)c2cc3c(cc2N2CCCCC2)NC(=O)CC3)cc1C | inactive | inactive |
| CC(=O)Nc1sc2c(c1-c1ccc(C(N)=O)cc1)CCNC2 | inactive | inactive |
| O=C(CCCCSc1nnc(-c2cccc3ccccc23)o1)Oc1ccc(F)cc1 | inactive | inactive |
| Fc1ccc(Nc2nc(-c3ccnc(C(F)(F)F)c3)nc3ccccc23)cc1F | inactive | inactive |
